# According to the supplement of paper PMC10849652:
# About 8,800 targets were measured; listed, in parts, are those with a hit and a random draw of the rest. About 0.5% of all pairs of compound and target were hits. A number with no mark means an inactive call.
# Compound: CC1=C(SC2=C1C(=N[C@H](C3=NN=C(N32)C)CC(=O)N)C4=CC=C(C=C4)Cl)C
# Experiment: log2 fold change, soluble protein after heating vs DMSO (PISA); higher = thermal stabilisation; K562 lysate, 10 uM; active = over 0.2 and 3.5 SD of the protein, either way, in both replicates (recomputed)
# Outline: (§1)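 Quantification was by TMTpro 16plex LC-MS/MS with equalised channel sums, applied to the supernatant after 21,000xg for 90 min. Samples were crude K562 extract at 1 mg/mL protein in PBS pH 7.4 with 1 mM MgCl2, treated with 10 μM compound for 30 min, heated for 3 min across 48°C-58°C, pooled and brought to 0.5% NP-40 at 4°C. Values are log-two fold changes in thermal stability relative to solvent controls, from duplicates.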
# UniProt Q14157, sequence (Q14157 whole entry, looked up): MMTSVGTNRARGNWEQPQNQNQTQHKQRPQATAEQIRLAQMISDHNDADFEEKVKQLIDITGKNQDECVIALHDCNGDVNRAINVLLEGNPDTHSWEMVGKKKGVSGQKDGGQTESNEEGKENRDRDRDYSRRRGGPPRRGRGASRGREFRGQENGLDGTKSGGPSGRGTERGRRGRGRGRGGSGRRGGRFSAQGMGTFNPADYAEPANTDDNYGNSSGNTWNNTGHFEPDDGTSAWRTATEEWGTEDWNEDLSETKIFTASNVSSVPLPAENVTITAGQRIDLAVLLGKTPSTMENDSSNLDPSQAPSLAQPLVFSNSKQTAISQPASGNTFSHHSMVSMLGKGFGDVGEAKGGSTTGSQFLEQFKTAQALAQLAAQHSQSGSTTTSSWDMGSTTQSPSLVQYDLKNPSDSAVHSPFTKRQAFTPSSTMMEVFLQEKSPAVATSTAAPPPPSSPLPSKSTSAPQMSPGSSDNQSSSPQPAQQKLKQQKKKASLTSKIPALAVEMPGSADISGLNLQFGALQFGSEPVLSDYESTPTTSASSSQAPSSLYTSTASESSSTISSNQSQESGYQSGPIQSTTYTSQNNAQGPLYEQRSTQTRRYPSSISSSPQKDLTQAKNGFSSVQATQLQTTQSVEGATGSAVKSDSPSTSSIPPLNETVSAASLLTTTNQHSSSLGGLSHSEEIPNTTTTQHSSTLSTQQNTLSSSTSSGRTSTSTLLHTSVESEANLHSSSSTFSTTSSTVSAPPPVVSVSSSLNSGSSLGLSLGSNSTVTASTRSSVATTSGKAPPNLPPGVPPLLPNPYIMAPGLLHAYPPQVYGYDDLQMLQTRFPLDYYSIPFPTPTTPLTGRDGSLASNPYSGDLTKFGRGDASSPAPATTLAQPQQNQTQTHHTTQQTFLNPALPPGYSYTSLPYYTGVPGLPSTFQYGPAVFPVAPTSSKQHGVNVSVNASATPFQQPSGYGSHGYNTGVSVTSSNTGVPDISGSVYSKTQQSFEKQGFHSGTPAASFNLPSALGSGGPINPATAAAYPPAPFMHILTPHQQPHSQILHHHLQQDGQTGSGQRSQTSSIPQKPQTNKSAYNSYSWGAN
# UniProt Q9BZV1, sequence (Q9BZV1 whole entry, looked up): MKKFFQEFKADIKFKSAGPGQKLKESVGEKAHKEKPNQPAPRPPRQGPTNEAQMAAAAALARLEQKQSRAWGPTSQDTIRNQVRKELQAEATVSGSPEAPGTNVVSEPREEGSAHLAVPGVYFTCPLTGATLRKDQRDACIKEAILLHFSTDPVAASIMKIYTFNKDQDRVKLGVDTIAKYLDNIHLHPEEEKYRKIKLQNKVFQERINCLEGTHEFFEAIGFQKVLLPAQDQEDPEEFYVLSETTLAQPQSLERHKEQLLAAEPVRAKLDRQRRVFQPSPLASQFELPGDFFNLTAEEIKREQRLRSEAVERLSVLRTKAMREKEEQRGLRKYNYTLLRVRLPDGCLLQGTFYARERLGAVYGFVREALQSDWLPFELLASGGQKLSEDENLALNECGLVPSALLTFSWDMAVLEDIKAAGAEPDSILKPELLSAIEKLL
# UniProt P09493, sequence (P09493 whole entry, looked up): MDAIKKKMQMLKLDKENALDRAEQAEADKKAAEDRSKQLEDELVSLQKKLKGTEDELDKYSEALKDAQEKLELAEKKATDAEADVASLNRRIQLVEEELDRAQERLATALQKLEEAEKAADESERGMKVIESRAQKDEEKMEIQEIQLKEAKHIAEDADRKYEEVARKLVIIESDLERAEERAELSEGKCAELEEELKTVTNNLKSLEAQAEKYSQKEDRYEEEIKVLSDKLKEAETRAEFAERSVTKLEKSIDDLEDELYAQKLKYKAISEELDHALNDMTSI
# UniProt Q9UNY4, sequence (Q9UNY4 whole entry, looked up): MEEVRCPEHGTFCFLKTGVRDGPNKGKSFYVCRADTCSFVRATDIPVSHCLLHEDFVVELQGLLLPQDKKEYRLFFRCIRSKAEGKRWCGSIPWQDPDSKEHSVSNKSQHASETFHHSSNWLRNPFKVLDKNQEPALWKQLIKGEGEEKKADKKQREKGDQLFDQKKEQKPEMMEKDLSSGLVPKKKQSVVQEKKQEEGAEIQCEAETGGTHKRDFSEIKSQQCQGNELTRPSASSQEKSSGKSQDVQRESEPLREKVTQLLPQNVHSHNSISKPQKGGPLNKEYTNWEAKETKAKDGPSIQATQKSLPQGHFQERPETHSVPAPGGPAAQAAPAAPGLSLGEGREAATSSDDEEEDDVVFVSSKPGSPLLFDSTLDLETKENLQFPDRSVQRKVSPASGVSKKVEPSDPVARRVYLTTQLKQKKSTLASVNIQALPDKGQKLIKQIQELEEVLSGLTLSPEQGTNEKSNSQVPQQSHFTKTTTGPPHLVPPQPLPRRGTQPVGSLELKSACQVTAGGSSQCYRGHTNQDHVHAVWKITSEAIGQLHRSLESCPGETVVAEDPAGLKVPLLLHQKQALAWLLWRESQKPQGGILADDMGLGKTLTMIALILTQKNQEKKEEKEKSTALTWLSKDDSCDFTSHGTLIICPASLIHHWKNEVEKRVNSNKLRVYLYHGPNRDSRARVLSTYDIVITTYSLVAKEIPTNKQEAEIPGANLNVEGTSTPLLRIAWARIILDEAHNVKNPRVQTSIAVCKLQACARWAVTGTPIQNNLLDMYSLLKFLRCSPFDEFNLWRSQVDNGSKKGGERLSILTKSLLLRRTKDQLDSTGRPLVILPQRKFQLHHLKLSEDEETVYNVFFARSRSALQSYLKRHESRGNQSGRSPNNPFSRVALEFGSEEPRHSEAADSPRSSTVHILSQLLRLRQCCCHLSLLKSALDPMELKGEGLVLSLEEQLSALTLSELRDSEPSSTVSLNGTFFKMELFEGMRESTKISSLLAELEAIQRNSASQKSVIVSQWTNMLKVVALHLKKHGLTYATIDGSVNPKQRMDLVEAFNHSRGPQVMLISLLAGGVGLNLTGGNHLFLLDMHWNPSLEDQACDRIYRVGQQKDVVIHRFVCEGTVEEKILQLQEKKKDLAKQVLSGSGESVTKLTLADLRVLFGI
# UniProt Q14166, sequence (Q14166 whole entry, looked up): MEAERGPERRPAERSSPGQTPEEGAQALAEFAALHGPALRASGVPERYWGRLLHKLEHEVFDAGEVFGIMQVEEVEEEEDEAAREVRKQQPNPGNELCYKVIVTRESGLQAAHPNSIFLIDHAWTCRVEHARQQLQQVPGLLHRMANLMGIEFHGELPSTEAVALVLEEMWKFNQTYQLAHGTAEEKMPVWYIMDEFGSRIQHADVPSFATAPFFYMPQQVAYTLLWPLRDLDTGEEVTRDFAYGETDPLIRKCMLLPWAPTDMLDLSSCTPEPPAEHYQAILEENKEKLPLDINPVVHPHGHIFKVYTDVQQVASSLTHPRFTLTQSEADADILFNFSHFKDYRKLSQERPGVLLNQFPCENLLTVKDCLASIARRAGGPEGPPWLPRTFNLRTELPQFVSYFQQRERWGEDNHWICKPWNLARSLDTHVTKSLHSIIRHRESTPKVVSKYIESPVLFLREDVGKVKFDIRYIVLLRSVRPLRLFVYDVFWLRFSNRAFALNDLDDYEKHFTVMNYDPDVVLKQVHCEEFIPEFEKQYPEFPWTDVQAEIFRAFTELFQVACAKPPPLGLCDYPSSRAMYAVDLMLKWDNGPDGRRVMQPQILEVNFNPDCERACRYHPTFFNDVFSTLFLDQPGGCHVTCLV
# UniProt Q9P0S9, sequence (Q9P0S9 whole entry, looked up): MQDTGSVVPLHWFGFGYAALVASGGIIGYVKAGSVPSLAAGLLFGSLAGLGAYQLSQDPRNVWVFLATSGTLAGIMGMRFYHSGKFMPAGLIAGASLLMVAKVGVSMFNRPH
# UniProt P48553, sequence (P48553 whole entry, looked up): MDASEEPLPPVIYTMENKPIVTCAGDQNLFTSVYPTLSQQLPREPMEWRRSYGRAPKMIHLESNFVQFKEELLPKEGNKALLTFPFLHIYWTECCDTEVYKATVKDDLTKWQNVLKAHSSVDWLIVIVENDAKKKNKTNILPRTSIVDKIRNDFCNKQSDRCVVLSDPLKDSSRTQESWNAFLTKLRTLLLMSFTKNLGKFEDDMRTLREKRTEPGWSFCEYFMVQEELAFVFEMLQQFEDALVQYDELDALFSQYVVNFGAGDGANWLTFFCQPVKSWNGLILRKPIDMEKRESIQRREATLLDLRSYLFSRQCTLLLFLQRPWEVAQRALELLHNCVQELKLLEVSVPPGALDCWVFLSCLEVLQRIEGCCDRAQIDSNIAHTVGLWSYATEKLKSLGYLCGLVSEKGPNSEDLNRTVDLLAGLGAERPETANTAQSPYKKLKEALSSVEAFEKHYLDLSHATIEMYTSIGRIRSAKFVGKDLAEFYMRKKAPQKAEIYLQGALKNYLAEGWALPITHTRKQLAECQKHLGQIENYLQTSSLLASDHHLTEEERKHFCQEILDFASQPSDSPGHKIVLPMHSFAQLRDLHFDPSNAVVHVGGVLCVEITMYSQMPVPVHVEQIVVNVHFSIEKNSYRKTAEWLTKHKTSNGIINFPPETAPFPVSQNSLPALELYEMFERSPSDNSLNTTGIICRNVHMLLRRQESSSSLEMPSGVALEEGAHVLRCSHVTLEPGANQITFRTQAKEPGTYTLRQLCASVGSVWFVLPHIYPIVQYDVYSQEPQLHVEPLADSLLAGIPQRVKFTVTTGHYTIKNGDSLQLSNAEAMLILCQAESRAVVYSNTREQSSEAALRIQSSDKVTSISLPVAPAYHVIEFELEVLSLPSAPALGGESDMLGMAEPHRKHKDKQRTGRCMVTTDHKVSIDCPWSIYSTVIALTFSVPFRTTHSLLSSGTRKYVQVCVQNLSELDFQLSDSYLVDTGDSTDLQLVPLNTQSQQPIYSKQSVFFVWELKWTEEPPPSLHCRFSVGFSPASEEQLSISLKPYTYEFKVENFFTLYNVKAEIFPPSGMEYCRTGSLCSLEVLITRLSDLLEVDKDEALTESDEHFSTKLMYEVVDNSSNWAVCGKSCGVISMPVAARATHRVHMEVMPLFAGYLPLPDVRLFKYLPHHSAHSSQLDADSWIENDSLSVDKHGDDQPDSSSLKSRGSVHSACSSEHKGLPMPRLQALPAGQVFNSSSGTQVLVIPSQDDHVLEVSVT
row,Target,log2 fold change
1,TRNAU1AP (UniProt Q9NX07),-0.008
2,TERF2IP (UniProt Q9NYB0),-0.006
3,TFIP11 (UniProt Q9UBB9),-0.022
4,TBC1D8B (UniProt Q0IIM8),-0.078
5,UBE2H (UniProt P62256),0.02
6,TMPO isoform 2 (UniProt P42167),0.088
7,TELO2 (UniProt Q9Y4R8),-0.012
8,UBAP2L isoform 1 (UniProt Q14157),-0.087
9,TMEM263 (UniProt Q8WUH6),-0.048
10,TTLL12 (UniProt Q14166),0.013
11,TTC37 (UniProt Q6PGP7),0.044
12,TUBB2A (UniProt Q13885),0.01
13,TTF2 (UniProt Q9UNY4),0.029
14,UBAP2L isoform 5 (UniProt Q14157),0.049
15,TUBA4A (UniProt P68366),0.013
16,TEX30 (UniProt Q5JUR7),0.066
17,TECR (UniProt Q9NZ01),0.083
18,TUBGCP3 (UniProt Q96CW5),-0.004
19,TMPO (UniProt P42166),0.015
20,TIMELESS (UniProt Q9UNS1),0.011

row,Target,log2 fold change
1,TPM3 (UniProt P06753),0.008
2,TMEM164 (UniProt Q5U3C3),-0.155
3,TMEM14C (UniProt Q9P0S9),-0.031
4,TXNIP (UniProt Q9H3M7),0.005
5,TUBE1 (UniProt Q9UJT0),0.003
6,TDRKH (UniProt Q9Y2W6),-0.028
7,TPM1 isoform 4 (UniProt P09493),-0.012
8,UBXN6 (UniProt Q9BZV1),0.027
9,TRAPPC10 (UniProt P48553),-0.015
10,TMEM199 (UniProt Q8N511),-0.002
11,TUBA1B (UniProt P68363),0.014
12,UBP1 (UniProt Q9NZI7),-0.057
13,TOR3A (UniProt Q9H497),-0.025
14,TBC1D23 (UniProt Q9NUY8),0.01
15,TRIM33 (UniProt H0Y612),0.008
16,TFCP2 (UniProt Q12800),-0.013
17,TNPO3 (UniProt Q9Y5L0),0.07
18,TUBGCP2 isoform 4 (UniProt Q9BSJ2),-0.015
19,TTC5 (UniProt Q8N0Z6),0.009

# Compound: CC1=C2C(=CC=C1)N=C(N(C2=O)C3=CC=CC=C3C)CN4C=NC5=C(N=CN=C54)N
# Experiment: as above
# Outline: as §1
row,Target,log2 fold change
1,TRNAU1AP (UniProt Q9NX07),0.195
2,TERF2IP (UniProt Q9NYB0),-0.077
3,TFIP11 (UniProt Q9UBB9),0.007
4,TBC1D8B (UniProt Q0IIM8),-0.038
5,UBE2H (UniProt P62256),0.012
6,TMPO isoform 2 (UniProt P42167),0.033
7,TELO2 (UniProt Q9Y4R8),-0.019
8,TMEM263 (UniProt Q8WUH6),0.211
9,TTLL12 (UniProt Q14166),0.011
10,TTC37 (UniProt Q6PGP7),0.16
11,TUBB2A (UniProt Q13885),0
12,TTF2 (UniProt Q9UNY4),0.003
13,UBAP2L isoform 5 (UniProt Q14157),-0.022
14,TUBA4A (UniProt P68366),0.03
15,TEX30 (UniProt Q5JUR7),-0.006
16,TECR (UniProt Q9NZ01),0.015
17,TUBGCP3 (UniProt Q96CW5),0.011
18,TMPO (UniProt P42166),0.015
19,TIMELESS (UniProt Q9UNS1),0.01

row,Target,log2 fold change
1,TPM3 (UniProt P06753),-0.018
2,TMEM164 (UniProt Q5U3C3),0.111
3,TMEM14C (UniProt Q9P0S9),0.14
4,TXNIP (UniProt Q9H3M7),0.029
5,TUBE1 (UniProt Q9UJT0),0.019
6,TDRKH (UniProt Q9Y2W6),0.1
7,TPM1 isoform 4 (UniProt P09493),0
8,UBXN6 (UniProt Q9BZV1),0.03
9,TRAPPC10 (UniProt P48553),0.033
10,TMEM199 (UniProt Q8N511),0.07
11,TUBA1B (UniProt P68363),0.004
12,UBP1 (UniProt Q9NZI7),-0.018
13,TOR3A (UniProt Q9H497),0.013
14,TBC1D23 (UniProt Q9NUY8),-0.017
15,TRIM33 (UniProt H0Y612),0.05
16,TFCP2 (UniProt Q12800),0.004
17,TNPO3 (UniProt Q9Y5L0),-0.003
18,TUBGCP2 isoform 4 (UniProt Q9BSJ2),0.035
19,TTC5 (UniProt Q8N0Z6),0.035
